Measured values from PubChem BioAssay (Tox21).
Records with an inconclusive call do not appear. Active and inactive are the calls of the source. Unless noted, the call rests on the fitted dose curve; in most records, active means well fitted curve in the direction sought with a large enough effect in the repeat runs; inconclusive means weak or mixed curves; inactive means no such curve, though single readings can be large; an effect the other way counts as inactive or inconclusive.

How the values were obtained:
[1] = qHTS assay to identify small molecule antagonists of the vitamin D receptor (VDR) signaling pathway - cell viability counter screen (AID 743225); further: nearly all actives have a fitted effect of over 50% in size
How it was run: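 Parallel cytotoxicity test: VDR-UAS-bla HEK 293T, 3 nM (final) 1-alpha,25-dihydroxyvitamin D3 with test compound, 16 h, 37C. Endpoint is CellTiter-Glo luminescence in the same wells.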

[2] = qHTS assay to identify small molecule agonists of the NFkB signaling pathway - cell viability counter screen (AID 1159515; calls by dose curve; further: series mostly up to about 61 µM; nearly all actives have a fitted effect of over 55% in size)
How it was run: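 NFkB-bla ME-180 cells, 2,000/well, were plated overnight at 37 C, 5% CO2, then exposed to compounds in DMSO for 5 hr. After the bla FRET read, CellTiter-Glo was added to the same wells; luminescence was read after 30 min at room temperature.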

[3] = qHTS assay to identify small molecule agonists of the endoplasmic reticulum stress response signaling pathway (AID 1159516; active means well fitted activation curve with a large enough effect in the signal ratio in the repeat runs, not every such curve was filed as active; the % refers to the signal ratio)
How it was run: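 CellSensor ESRE-bla HeLa cells, carrying a beta-lactamase reporter driven by the ER stress response element, were plated overnight and exposed to compounds for 5 hr at 37 C. Reporter activity was read as FRET substrate fluorescence after 2 hr at room temperature.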

[4] = qHTS assay to identify small molecule agonists of the endoplasmic reticulum stress response signaling pathway - cell viability counter screen (AID 1159517; calls by dose curve; further: series mostly up to about 61 µM; nearly all actives have a fitted effect of over 50% in size)
How it was run: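 Cells, HeLa ESRE-bla; density, 1,500/well; dosing, 5 hr at 37 C, 5% CO2; readout, CellTiter-Glo luminescence after 30 min RT.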

[5] = qHTS assay to identify small molecule antagonists of the retinoid-related orphan receptor gamma (ROR-gamma) signaling pathway - cell viability counter screen (AID 1159520); further: nearly all actives have a fitted effect of over 50% in size
How it was run: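 Cytotoxicity was read from cellular ATP (CellTiter-Glo luminescence) after 16 hr at 37 C with 1 uM doxycycline induction. The inducer was added 2 hr after compound transfer to Tet-on ROR gamma CHO cells.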

[6] = target: Nuclear receptor ROR-gamma (Homo sapiens) (UniProt P51449); experiment: qHTS assay to identify small molecule antagonists of the retinoid-related orphan receptor gamma (ROR-gamma) signaling pathway (AID 1159521;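 further: CHO cells with doxycycline inducible ROR-gamma driving an RORE luciferase reporter; top concentration of the series differs between compounds; nearly all actives have a fitted effect of over 50% in size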)
How it was run: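 Decreased RORE-driven luciferase luminescence indicates antagonism. Tet-on RORγ CHO cells received compound, then 1 uM final doxycycline 2 h later; signal read after 16 h incubation.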

[7] = qHTS assay to identify small molecule agonists of the AP-1 signaling pathway - cell viability counter screen (AID 1159525; calls by dose curve; further: nearly all actives have a fitted effect of over 55% in size)
How it was run: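 Luminescent ATP readout (Cell Titer Glo, 30 min RT), normalised to DMSO and tetra n-octyl ammonium bromide controls. Cells were ME-180 AP-1-bla in 0.5% dialyzed FBS Opti-MEM, with a 5 h, 37 °C compound exposure.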

[8] = qHTS assay to identify small molecule agonists of the AP-1 signaling pathway (AID 1159526; calls by dose curve)
[9] = target: Retinoic acid receptor RXR-alpha (Homo sapiens) (UniProt P19793); experiment: qHTS assay to identify small molecule agonists of the RXR signaling pathway (AID 1159527; calls by dose curve; further: nearly all actives have a fitted effect of over 35% in size)
Retinoic acid receptor RXR-alpha (Homo sapiens), sequence (P19793 whole entry, looked up): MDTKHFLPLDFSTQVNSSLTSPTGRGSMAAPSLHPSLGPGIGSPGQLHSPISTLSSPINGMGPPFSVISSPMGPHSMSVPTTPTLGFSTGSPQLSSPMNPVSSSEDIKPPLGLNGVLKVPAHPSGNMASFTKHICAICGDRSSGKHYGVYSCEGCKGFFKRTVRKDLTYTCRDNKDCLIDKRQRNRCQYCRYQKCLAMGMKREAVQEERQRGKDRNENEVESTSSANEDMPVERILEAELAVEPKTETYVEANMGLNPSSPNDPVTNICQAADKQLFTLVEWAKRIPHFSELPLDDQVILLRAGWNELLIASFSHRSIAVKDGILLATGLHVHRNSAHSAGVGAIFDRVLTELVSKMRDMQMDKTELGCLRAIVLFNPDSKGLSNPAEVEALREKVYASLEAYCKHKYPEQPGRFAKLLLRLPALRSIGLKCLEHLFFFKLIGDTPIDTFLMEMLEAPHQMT
How it was run: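 16 hr incubation of compound-treated RXR-alpha-UAS-bla HEK 293T cells (2% charcoal-stripped FBS, 37 C) preceded a 2 hr room-temperature LiveBLAzer FRET substrate step and blue/green fluorescence measurement.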

[10] = qHTS assay to identify small molecule agonists of the RXR signaling pathway - cell viability counter screen (AID 1159529)
How it was run: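 In this parallel viability measure, GeneBLAzer RXR-alpha HEK 293T cells (2% charcoal-stripped FBS) were given a 5 hr preincubation, treated with compounds 16 hr at 37 C, and read by CellTiter-Glo luminescence.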

[11] = qHTS assay to identify small molecule agonists of the retinoic acid receptor (RAR) signaling pathway (AID 1159553)
How it was run: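 C3RL4 cells carrying a RARE luciferase reporter were plated overnight at 37 C, then exposed to compounds in DMSO for 6 hr at 37 C and 5% CO2. Luminescence was read 30 min after luciferase reagent addition at room temperature.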

[12] = qHTS assay to identify small molecule antagonists of the estrogen related receptor (ERR) signaling pathway from Tox21 library - cell viability counter screen (AID 1224834); further: nearly all actives have a fitted effect of over 30% in size
How it was run: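 ERR reporter cells were plated 6 h before compound addition, then exposed to test compounds in DMSO for 17.5 h at 37 C. Viability was read as CellTiter-Fluor fluorescence after a 30-minute incubation at 37 C.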

[13] = qHTS assay to identify small molecule antagonists of the retinoid acid receptor (RAR) signaling pathway - cell viability counter screen (AID 1159551); further: nearly all actives have a fitted effect of over 35% in size
How it was run: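 C3RL4 cells were seeded overnight at 37 C, then treated with compounds plus 1 uM (final) retinol for 6 h at 37 C. Viability was read as ATP by CellTiter-Glo luminescence after 30 min at room temperature.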

[14] = qHTS assay to identify small molecule antagonists of the retinoic acid receptor (RAR) signaling pathway (AID 1159552; further: nearly all actives have a fitted effect of over 50% in size)
How it was run: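 C3RL4 RARE-luc cells, overnight plating; retinol 1 uM final added right after compound; 6 hr 37 C; luciferase read at 30 min RT.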

Measured: Potency

O=C(O)CCCC[P+](c1ccccc1)(c1ccccc1)c1ccccc1
not listed: [13] | [14]
inactive: all other assays above

CCC(=O)OCc1ccccc1
not listed: [11] | [12] | [14]
inactive: all other assays above

C=CCCCCCCCCC(=O)OCC
not listed: [11] | [12] | [14]
inactive: all other assays above

Cc1nc2ccc(CN(C)c3ccc(C(=O)N[C@@H](CCC(=O)O)C(=O)O)s3)cc2c(=O)[nH]1
not listed: [11] | [13] | [14]
inactive: all other assays above

O=[N+]([O-])c1ccc(/C=N\O)o1
not listed: [11] | [12] | [13] | [14]
inactive: all other assays above

NC(=O)N1c2ccccc2CC(=O)c2ccccc21
not listed: [11] | [14]
inactive: all other assays above

CC(COc1ccccc1)NN (stereo not drawn)
not listed: [11] | [13] | [14]
inactive: all other assays above

CC(C)(CCC(=O)O)C(=O)O
not listed: [11] | [13] | [14]
inactive: all other assays above

CCCCCCC#CC(=O)OC
not listed: [11] | [12] | [13] | [14]
inactive: all other assays above

Nc1ccncc1N
not listed: [11] | [14]
inactive: all other assays above

C=CCCC(=O)O
not listed: [11] | [14]
inactive: all other assays above

O=[N+]([O-])c1cncn1CCN1CCOCC1
not listed: [11] | [12] | [14]
inactive: all other assays above

CC(=O)Nc1ccc(OCC(O)CNC(C)C)cc1 (stereo not drawn)
not listed: [11] | [12] | [13]
inactive: all other assays above

CC(=O)OCC(=O)[C@@]1(O)[C@H](C)C[C@H]2[C@@H]3CCC4=CC(=O)C=C[C@]4(C)[C@@]3(F)[C@@H](O)C[C@@]21C
not listed: [1] | [11] | [13] | [14]
inactive: all other assays above

CN1[C@@H]2CC[C@H]1CC(OC(=O)C(O)c1ccccc1)C2 (stereo partly drawn)
not listed: [11] | [14]
inactive: all other assays above

CC[N+](C)(CC)CCOC(=O)C1c2ccccc2Oc2ccccc21
not listed: [10] | [14]
inactive: all other assays above

CC(C)C(=O)OC(=O)C(C)C
not listed: [10] | [11] | [12] | [13] | [14]
inactive: all other assays above

CC12CCC(C(=O)C1=O)C2(C)C (stereo not drawn)
not listed: [9]
inactive: all other assays above

C=C(C)C(=O)OCC(O)CO (stereo not drawn)
not listed: [10] | [11] | [14]
inactive: all other assays above

CN(C)CCN(C)CCN(C)C
not listed: [1] | [10] | [11] | [14]
inactive: all other assays above

CN(C)CCCCCCN(C)C
not listed: [1] | [9] | [10]
inactive: all other assays above
